From PubChem BioAssay AID1347075 (National Center for Advancing Translational Sciences (NCATS), 2019) come the findings set out here.

The whole screen tested about 400,000 compounds, of which about 5,500 (1.4%) were called active. Not shown: some 9% with an inconclusive outcome. What follows is part of a selection rich in actives, with near analogues and random picks from the rest. A number with no mark means an inactive call. Calls come from the whole dose curve; as a rule, active = well fitted cell-killing curve with a large enough effect; inconclusive = small, poorly fitted or top-dose-only effect, or effect the other way; inactive = flat fitted curve, though single readings scatter.
% is set by controls: 0 for no effect and ±100 for the full control effect; potency is the fitted concentration of half-maximal effect.

This assay can be described thus: qHTS assay for MDR1-selective chemotherapeutics: Primary screen using the parental adenocarcinoma cell KB-3-1. Note: nearly all actives have a fitted effect of over 60% in size. To be noted: KB-3-1 viability, CellTiter-Glo ATP luminescence, 72 h; series mostly up to 46.1 µM; activity change, negative = cytotoxic: at the top concentration. A digest of the protocol:
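Here the drug-naive KB-3-1 line serves as comparator for MDR sub-line selectivity; cells received compound titrations, 72 h at 37 °C, then CellTiter-Glo readout.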
(qHTS replaces the single test concentration by a dilution series.)
Turning to `Cc1ccc(OCCn2c(CNc3ccccc3C)nc3ccccc32)cc1`, the “activity change, negative = cytotoxic” value is 2.01%.
On to `CC1CCCN(c2csc3ccc(F)cc3c2=O)C1` (stereo not drawn), for which the “activity change, negative = cytotoxic” value is 0.746%.
In the case of `Fc1ccc2[nH]c3c(N4CCN(Cc5ccc6c(c5)OCO6)CC4)ncnc3c2c1`, the Potency was 18.4 µM (active).
On to `O=[N+]([O-])c1ccc(NS(=O)(=O)c2ccccc2)c(Cl)c1`, for which the Potency is 16.4 µM (active).
Take `COc1cc(OC)c(NC(=O)c2nc(-c3ccncc3)no2)cc1Cl`: the “activity change, negative = cytotoxic” value was -2%.
Regarding `N#Cc1ccc(OC2=NS(=O)(=O)c3ccccc32)cc1`, the “activity change, negative = cytotoxic” value was -6.03%.
Take `CC[C@H]1CN2CCc3cc(OC)c(OC)cc3[C@@H]2C[C@@H]1C[C@H]1NCCc2cc(OC)c(OC)cc21`: the Potency is 0.259 µM (active).
As to `COc1ccccc1-n1c(-c2ccc(C)cc2)cn2c3c(=O)n(C)c(=O)n(C)c3nc12`, the “activity change, negative = cytotoxic” value is 16.8%.
With `Clc1cccc[n+]1CCCC[n+]1ccccc1Cl`, the “activity change, negative = cytotoxic” value was 2.29%.
As to `Cc1ccc2c(c1)C1CN(C)CCC1N2S(=O)(=O)c1ccc(Oc2ccc([N+](=O)[O-])cc2)cc1` (stereo not drawn), the Potency is 18.4 µM (active).
For the compound `O=C(OC12CC3CC(CC(C3)C1)C2)c1ccc(NCc2cc(O)ccc2O)cc1`, the Potency was 7.31 µM (active).
`Cc1ccc(C)c(-n2c(SCC(=O)O)nc3sc4c(c3c2=O)CCCC4)c1`: the “activity change, negative = cytotoxic” value is -7.55%.
On to `CCCOc1ccccc1C1CC(=O)Nc2cc3c(cc21)OCO3` (stereo not drawn), for which the Potency is 2.59 µM (active).
`CCOc1ccc(OCC)c(NS(=O)(=O)c2ccc3[nH]c(=O)ccc3c2)c1`: the “activity change, negative = cytotoxic” value is 13.8%.
Same read-out and setting: to `CCN(CC)S(=O)(=O)c1ccc2c(c1)c(=O)c(C(=O)N1CCN(c3cccc(Cl)c3)CC1)cn2C` belongs 5.98%; to `CCOc1cc(/C=C(\C#N)C(=O)Nc2ccccc2C)ccc1OCc1cc(=O)n2nc(CC)sc2n1`, -5.35%; to `COc1ccc2cc(C3=CC(=O)C[C@H](c4ccc5c(c4)OCO5)C3)ccc2c1`, 3.24%.
Turning to `COC(=O)c1ccccc1NC(=O)c1cc(-c2ccccc2O)no1`, the “activity change, negative = cytotoxic” value was 6%.
Consider `O=S(=O)(Cc1ccc(Cl)cc1Cl)c1ccc(Cl)cc1`, for which the Potency was 1.64 µM (active).
Turning to `COc1ccc(N(CC(=O)Nc2cc(OC)ccc2OC)S(=O)(=O)c2c(C)noc2C)cc1`, the Potency is 18.4 µM (active).
`CCOc1ccc(C(=O)c2cn(Cc3ccccc3OC)c3ccc(F)cc3c2=O)cc1`: the “activity change, negative = cytotoxic” value is 22.1%.
In the case of `CCOc1ccc(CNC(=O)c2cc(-c3ccc(Cl)s3)nc3ccccc23)cc1`, the “activity change, negative = cytotoxic” value is 7.73%.
As to `COc1ccc(-n2c(=O)c3c(c4cc(OC)ccc4n3C)n(Cc3cccc(C)c3)c2=O)cc1`, the “activity change, negative = cytotoxic” value was 4.89%.
Consider `Cc1ccc(-c2noc(CSc3nnc(-c4ccc(Cl)cc4)n3C)n2)cc1`, for which the “activity change, negative = cytotoxic” value is -14.8%.
Regarding `O=C(Nc1nc(-c2ccc3c(c2)OCO3)cs1)c1ccncc1`, the Potency was 2.91 µM (active).
For `COc1cc2c(=O)c(S(=O)(=O)c3ccc(C(C)C)cc3)cn(Cc3ccccc3C)c2cc1OC`, the “activity change, negative = cytotoxic” value is 9.54%.
On the same count and under the same terms, to `Cc1ccc(N2CCN(C(=O)CCc3c(C)nc4c(c3C)c(=O)n(C)c(=O)n4C)CC2)c(C)c1` belongs 11.6%; to `CC(=O)Nc1ccc2nc(NC(=O)CS(=O)(=O)c3ccc(F)cc3)sc2c1`, 8.18%.
As to `Cc1ccc(Cl)cc1NC(=O)CCS(=O)(=O)c1ccc(Br)s1`, the “activity change, negative = cytotoxic” value was 10.5%.
On to `Cn1c(=O)c2c(ncn2CCc2ccccc2)n(C)c1=O`, for which the “activity change, negative = cytotoxic” value is 0.55%.
For `O=C(NCCNc1ccc([N+](=O)[O-])cc1Cl)c1ccccc1F`, the “activity change, negative = cytotoxic” value is -1.36%.
For `CCCCOc1ccc(C(=O)Nc2cccc(-c3nc4ccccc4o3)c2C)cc1`, the “activity change, negative = cytotoxic” value is 2.3%.
Still for that read-out and setting: in the case of `CCc1ccc(NC(=O)c2cc3c(=O)n(Cc4cccnc4)ccc3nc2C)cc1` it was 4.71%.
For the compound `CCOC(=O)c1cccc(NS(=O)(=O)c2cc(-c3cnc(C)o3)ccc2OC)c1`, the “activity change, negative = cytotoxic” value is 0.0337%.
For `COc1cc(CNCCSc2nnnn2C)ccc1OCc1c(F)cccc1Cl`, the Potency was 18.4 µM (active).
As to `CCN(CC)CCNc1ccc(Cl)cc1[N+](=O)[O-]`, the “activity change, negative = cytotoxic” value is 0%.
Consider `CCOc1ccc(-c2n[nH]c3c2C(c2ccccc2OC)N(c2ccc(Br)cc2)C3=O)cc1` (stereo not drawn), for which the “activity change, negative = cytotoxic” value is 3.38%.
`O=C1C=C(c2cc(C(F)(F)F)cc(C(F)(F)F)c2)C[C@@H](c2ccc3c(c2)OCO3)C1`: the “activity change, negative = cytotoxic” value was -26.9%.
`CCN(CC)CCNc1ncnc2c1cnn2-c1cc(Cl)ccc1C`: the “activity change, negative = cytotoxic” value is -5.85%.
As for `Cc1cccc(C(=O)Nc2ccc(-c3nc4ccccc4s3)c(C)c2)c1`, the “activity change, negative = cytotoxic” value is 1.57%.
Turning to `Cc1ccc(CNC(=O)COc2ccc3c(c2)CCC3)cc1`, the “activity change, negative = cytotoxic” value is 22.2%.
On the same count and under the same terms, to `CN(C)C1=C2C=CC=CC2/C(=C2/C=Cc3ccccc32)C=C1` (stereo not drawn) belongs -5.52%.
Regarding `COc1ccc(OC)c(C(c2nnnn2C(C)(C)C)N2CCc3ccccc3C2)c1` (stereo not drawn), the Potency is 23.1 µM (active).
With `CCN(CC)S(=O)(=O)c1ccc(N(C)Cc2ccc(C(F)(F)F)cc2)nc1`, the Potency was 10.3 µM (active).
Regarding `COc1cccc(NC(=O)Cn2c(=O)cc(C)c3c(C)nn(-c4cccc(F)c4)c32)c1`, the “activity change, negative = cytotoxic” value is 4.05%.
Still for that read-out and setting: in the case of `O=C(COc1ccccc1C(=O)Nc1ccccc1)Nc1cccc(F)c1` it was 1.45%; in that of `C/C(=N/Nc1ccc(Cl)cc1)c1cnnc(-c2ccccc2)n1`, 2.92%; in that of `COc1ccc(C2CC(=O)N(Cc3ccccc3C)c3c2c(C)nn3-c2nc(C)cc(C)n2)c(OC)c1` (stereo not drawn), 3.03%.
With `CC1CC(C)CN(c2oc(-c3ccc(OCc4ccc(Cl)cc4)cc3)nc2C#N)C1` (stereo not drawn), the “activity change, negative = cytotoxic” value is 0%.
Still for that read-out and setting: to `CCc1nc(N2CCN(C(C)=O)CC2)c2c3c(sc2n1)CCCC3` belongs -2.11%.
For `CC(C)Oc1ccc(NC(=O)c2cc3ccccc3o2)cc1`, the “activity change, negative = cytotoxic” value is 0%.
With `COc1cc2nc(SCc3ccc(F)cc3)n3nc(CCn4c(C)nc5ccccc54)nc3c2cc1OC`, the “activity change, negative = cytotoxic” value is 13.2%.
As to `COc1ccccc1Nc1nc(N)nc(N)c1S(=O)(=O)c1ccccc1`, the “activity change, negative = cytotoxic” value is -5.3%.
`CC(C)c1ccc(Cn2c(COc3ccccc3)nc3ccccc32)cc1`: the “activity change, negative = cytotoxic” value is 2.83%.
Still for that read-out and setting: to `CC(NC(=O)CNC(=O)Cc1cccc2ccccc12)c1ccc(S(N)(=O)=O)cc1` (stereo not drawn) belongs -31.1%.
As to `CNc1cncc(-c2ccc(NS(C)(=O)=O)cc2)n1`, the Potency was 2.91 µM (active).
Take `CCOc1ccc(OCC)c(NC(=O)c2cc(C)nc3c2c(C)nn3-c2cccc(Cl)c2C)c1`: the “activity change, negative = cytotoxic” value was -0.861%.
For `Cc1ccc(C(=O)N2c3ncnn3C3(CCCCC3)[C@@H]3CCCC[C@@H]32)cc1`, the “activity change, negative = cytotoxic” value was -1.33%.
As to `CCC1CCCCN1S(=O)(=O)c1ccc(NC(=O)c2cc(=O)c3ccccc3o2)cc1` (stereo not drawn), the “activity change, negative = cytotoxic” value is 1.72%.
With `CCOc1ccc(CNCc2c(C(=O)O)c(C)n(Cc3cccc(OC)c3)c2C)cc1OC`, the “activity change, negative = cytotoxic” value was 4.24%.
Still for that read-out and setting: to `Cc1ccc(CNC(=O)CN2CCN(Cc3ccc(Cl)cc3)C2=O)cc1` belongs 9.48%.
With `COc1cc2c(cc1OC)CN(C(=O)c1cc(=O)c3ccccc3o1)CC2`, the Potency was 2.91 µM (active).
Regarding `COc1ccc(-c2nn(CC(=O)NC3CCCC3)c3c2cnc2ccc(F)cc23)cc1`, the “activity change, negative = cytotoxic” value was -23.3%.
